From PubChem BioAssay
Hits are enriched below; roughly 1% of the tested compounds scored in any of these assays.
F-actin modifier: cytoskeleton assembly modification; actives 0.18% (n = 91,000); HUVEC TNFa F-actin phalloidin imaging, high content; inhibition, % at 2 µM; AID 836;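 active = inhibition above the batch mean plus 3 SD and confirmed as a hit by visual image inspection, cut at about 30% in these data, passing the limit was not always enough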
VCAM1 TNFa inh: reduces TNF alpha induced VCAM1 expression in HUVEC. HUVEC TNFa-induced VCAM-1 immunofluorescence, high-content imaging. inhibition, % at 2 µM. actives 0.48% (n = 95,000). AID 802;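 active = inhibition above the batch mean plus 3 SD, with images confirmed as a hit by eye, cut at about 37% in these data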
HUVEC tox TNFa: toxic to HUVEC cells under TNF alpha stimulation; HUVEC TNFalpha-stimulated, Hoechst cell count, imaging; AID 848; cell count reduction, % at 2 µM; actives 0.17% (n = 93,000);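 active = cell count reduction exceeding the screen mean by over 5 SD, scaled to untreated wells per plate, cut at about 78% in these data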;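 also: cells counted after 24 h of TNF alpha exposure following the 1 h pretreatment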
E-sel TNF inh: blocks E-selectin expression induced by TNF alpha; HUVEC TNFa-induced E-selectin immunofluorescence, high content; inhibition, % at 2 µM; actives 0.71% (n = 120,000);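 active = inhibition above the batch mean plus 3 SD, and confirmed as a hit on visual image review, cut at about 43% in these data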
A number is an active result; n = inactive; x = not tested or not shown.

SMILES | F-actin modifier | VCAM1 TNFa inh | HUVEC tox TNFa | E-sel TNF inh
CCN1CCC2(CCNC2)C1 (configuration not stated) | n | n | n | 98
CCOc1ccccc1N1C(=O)NC(=O)C(CCc2ccncc2)(CCc2ccncc2)C1=O | 33 | n | n | n
CN(C)CC1CSCCC1(O)c1ccccc1Cl (configuration not stated) | n | n | n | n
CC(=NCCN1CCCCC1)c1c(O)n(-c2ccc(Cl)cc2)c(=O)[nH]c1=O | n | n | n | n
CCN1CCN(Cc2cc(OC)c(OC)cc2[N+](=O)[O-])CC1 | n | n | n | 100
O=c1[nH]c(O)c(N=Nc2ccc([N+](=O)[O-])cc2)c(=O)[nH]1 | x | x | x | n
CCN1CCC2(CC1)NC(CO)(CO)CO2 | n | n | n | n
Cn1cccc1/C=C1\C(=O)NC(=O)N(CCC2=CCCCC2)C1=O | x | x | x | 77
O=C1NC(=O)N(CCC2=CCCCC2)C(=O)/C1=C\c1cccs1 | x | x | x | n
CCC1(CCc2ccncc2)C(=O)NC(=O)NC1=O | n | n | n | n
CCCCC12CNCC(C)(CNC1)C2=O | n | n | n | 100
CN(C)C(=S)SSC(=S)N(C)C | x | x | x | 86
CN(C)CC1CSCCC1(O)c1ccc(Cl)cc1 (configuration not stated) | n | n | n | 42
CCc1ccc(N2C(=O)NC(=O)/C(=C/c3cccn3CCOc3ccc(C(C)CC)cc3)C2=O)cc1 (configuration not stated) | x | x | x | 80
NC(=O)Nc1ccc(C(=O)OCC(=O)Nc2ccc(Cl)cc2C(=O)c2ccccc2)cc1 | x | x | x | n
CC(=O)NC1CC2CCCC(C1)N2 (configuration not stated) | 67 | n | n | n
CCC12CN3CC(CC)(CN(C1)C3c1cccnc1)C2=O (configuration not stated) | n | n | n | n
COc1ccc(C(=O)C2(C)N(O)C(C)C(c3cccs3)=[N+]2[O-])cc1 (configuration not stated) | n | n | n | 58
CCN1CCN(Cc2ccc(C)cc2C)CC1 | x | x | x | n
CC(N)Cc1c[nH]c2ccc(Cl)cc12 (configuration not stated) | n | 39 | n | n
COc1ccc(-c2nc(CSCC(=O)N3CCC4(CC3)OCCO4)c(C)o2)cc1OC | x | n | n | x
CC(=O)OC(C)(C)/C=C/C(=O)[C@](C)(O)[C@H]1[C@H](O)C[C@@]2(C)[C@@H]3CC=C4[C@H](C[C@H](O)C(=O)C4(C)C)[C@]3(C)C(=O)C[C@]12C | x | x | x | 60
Cc1oc(-c2ccccc2Cl)nc1CN1C(=O)CN=C(c2ccccc2)c2ccccc21 | x | x | x | n
O=C(c1ccc(Cl)cc1)C1CCCN(Cc2ccc3ncccc3c2)C1 (configuration not stated) | x | x | x | n
O=C(c1ccc2c3c(cccc13)CC2)C1CCCN(CC2CC2)C1 (configuration not stated) | x | x | x | n
CN1CCc2nc3sc(C#N)c(N)c3c(-c3cccs3)c2C1 | n | 90 | n | x
CN1C(=O)/C(=C/c2cccn2-c2ccc3ccccc3c2)C(=O)NC1=S | n | n | n | 79
Cc1cc(C=O)c(C)n1C1CC1 | x | x | x | n
CCN1/C(=C\C=C\C2=[N+](CC)c3ccccc3C2(C)C)C(C)(C)c2ccccc21 | n | 88 | n | n
COc1ccc2c(c1)c(C(=O)CN1CCC3(CC1)OCCO3)c(C)n2Cc1ccccc1 | n | n | n | n
